FUS yeast rescue: rescues growth of FUS-expressing yeast; S. cerevisiae FUS-expressing, growth rescue, OD600, 24 h; Potency, µM (top dose mostly 76.6 µM), most hits filed as activators; actives 0.24% (n = 390,000); AID 1347120;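 also: plate controls were DMSO vehicle for no effect and reference control for full effect; nearly all actives have a fitted effect of over 55% in size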
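Compound concentration series was pinned onto galactose-induced FUS-expressing yeast seeded at OD 0.005. Plates sat 24hr at 30C; absorbance at 600 nm gave growth. DMSO served as background control.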
TDP43 rescue: TDP-43 toxicity inhibition in yeast; TDP-43 expressing yeast growth rescue, BacTiter-Glo, 24 h; Potency, µM (series often up to 46.1 µM), for inactives: at the top dose growth rescue (activation), hits mostly activators; actives 1.8% (n = 410,000); AID 652104; also: % of control where 0% means no effect; nearly all actives have a fitted effect of over 50% in size
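Yeast cells expressing TDP-43 under galactose induction are exposed to compounds for 24 hr at 30 deg C. BacTiter-Glo luminescence measures growth, so protective compounds score as activators.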
aSyn yeast inh: inhibitors of alpha-synuclein toxicity in yeast; Yeast expressing alpha-synuclein, growth rescue, BacTiter-Glo, 24 h; Potency, µM (titrated, usually from 46.1 µM), for inactives: at the top dose growth rescue (activation), usual class: activators; actives 0.14% (n = 370,000); also: % of control where 0% means no effect; nearly all actives have a fitted effect of over 65% in size
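Galactose-induced alpha-syn yeast (OD600=0.02, raffinose-pregrown) + pinned cpd, 24 hr, 30 deg C; growth by BacTiter-Glo luminescence. Growth restoration scores as activation.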
Abeta rescue: restores growth of yeast expressing A-beta42 peptide | actives 0.063% (n = 410,000) | yeast expressing A-beta42, growth rescue, OD600, 48 h; response scale: 0% DMSO, 100% iron-clioquinol control | Potency, µM (top dose mostly 46.1 µM), actives largely listed as activators; also: nearly all actives have a fitted effect of over 55% in size
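Yeast growth medium received pinned compounds, then yeast cells expressing toxic A-beta were added; plates incubated at 30 C for 48 hr. Growth read as absorbance at 600 nm, normalized to DMSO and equimolar FeCl3 plus clioquinol controls.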
* marks the source's active call; other numbers are inactive results; i = inactive; ? = inconclusive; / = no result shown; [ ] = dose if it differs, or a comment. An excerpt weighted towards active compounds, which were near 2.1% of everything screened. Calls follow the shape of the dose curve; as a rule, active = well fitted curve in the direction sought with a large enough effect; inconclusive = small, poorly fitted or top-dose-only effect, or another doubt; inactive = no such curve, though single readings can be large; an effect the other way counts as inactive or inconclusive. Potency is read from the fitted curve at half-maximal effect.

SMILES	FUS yeast rescue	TDP43 rescue	aSyn yeast inh	Abeta rescue
Cc1cc(C(=O)CSc2ncnc3ccccc23)c(C)n1C1CC1	/	15.3%	6.5%	i
COc1ccccc1-c1c(C)nn2c(N3CCN(c4ccc(F)cc4)CC3)cc(C)nc12	i	14.9%	/	i
Cc1cccc(NC(=O)c2cc([N+](=O)[O-])ccc2Cl)c1O	i	22.4µM*	-2.9%	i
NNc1nc(-c2ccccc2)nc2sc3c(c12)CCCC3	i	-3.5%	-4.2%	i
N#C/C(=C\c1ccncc1)c1nc2ccccc2o1	i	-9.6%	1.6%	i
C=CCN(CC=C)C(=S)NC(=O)c1ccc(-c2ccccc2)cc1	/	12.6µM*	?	i
Cc1ccc(Cn2c(CNC(=O)c3ccccc3Br)nc3cccnc32)cc1	i	11.2µM*	/	i
CC1CCc2onc(C(=O)NCc3ccco3)c2C1 (centres undefined)	i	25.1µM*	0.4%	i
O=C(COC(=O)C1CCCCC1)Nc1ccccc1OC(F)F	i	12.6µM*	6.5%	i
CCOC(=O)[C@@H]1[C@H]2COc3ccccc3[C@H]2N2C(=O)N(c3ccc(Cl)cc3)C(=O)[C@]12C	?	35.5µM*	-6.1%	i
CCCCNC(=S)N1CCn2cccc2C1c1ccccc1 (centres undefined)	i	/	-6.4%	i
COc1cccc(CNC(=O)C(C)n2c(=O)cc(-c3ccccc3)c3c(C)nn(C)c32)c1 (centres undefined)	i	22.4µM*	/	i
CCCCCCSc1ccc([C@H]2N[C@@](C)(C(=O)OC)[C@H]3C(=O)N(C)C(=O)[C@@H]23)cc1	12.6µM*	?	?	i
COc1ccc(C(C)(O)c2nc(-c3csc4ccccc34)cs2)cc1 (centres undefined)	i	22.4µM*	27.2%	?
O=C(c1ccoc1)N1CCN(c2cc(-c3ccccc3)nc3cc(-c4ccccc4)nn23)CC1	i	17.8µM*	-1.0%	i
c1ccc(-c2cc(-c3nc4ccccc4[nH]3)c3ccccc3n2)cc1	i	15.8µM*	-0.9%	i
COc1ccc(C(O)c2nc(-c3cc(F)cc(F)c3)cs2)cc1 (centres undefined)	i	35.5µM*	?	?
O=C(NCc1ccc(F)cc1)c1cc2n(n1)CCCN(Cc1ccc(F)cc1)C2=O	i	14.1%	/	i
Cc1ccccc1/C=C/C1=NCCN1	i	34.6%	-2.8%	i
CC(C)NC(=S)N/N=C/c1ccc(C(C)(C)C)cc1	i	0.0%	-5.5%	5.62µM*
COc1ccc(-c2cc(C(=O)N3CCN(c4ccccc4)CC3)no2)cc1	i	11.2µM*	6.4%	i
S=C(NCCCc1ccccc1)Nc1ccccc1	i	29.3%	7.4%	20µM*
CCN(CC)S(=O)(=O)c1cccc(N=Nc2c(O)c3ccccc3oc2=O)c1	i	-9.9%	-3.5%	i
CCc1sc(C(=O)NCc2ccco2)cc1Br	i	15.8µM*	-12.4%	i
Cc1cc(C)cc(OCC(=O)Nc2nc3c(s2)CC(C(C)(C)C)CC3)c1 (centres undefined)	i	-10.0%	/	i
SMILES	FUS yeast rescue	TDP43 rescue	aSyn yeast inh	Abeta rescue
CCOC(=O)N1CCN(C(=O)C2CCN(S(=O)(=O)c3cc(Cl)ccc3Cl)CC2)CC1	?	11.2µM*	15.2%	i
CC(C)C(OC(=O)C1=Cc2ccccc2OC1)C(=O)NCC1CCCO1 (centres undefined)	i	-12.7%	-36.2%	i
COc1ccc(-c2ccc(NS(=O)(=O)c3cc(C)c(C)cc3C)cc2)nn1	?	17.8µM*	/	i
Cc1ccc(NC(=S)N(CCN2CCOCC2)Cc2cc3cc4c(cc3[nH]c2=O)OCO4)cc1	i	5.1%	3.1%	i
CSc1nc(Cl)cc(Nc2ccccc2N)n1	i	10µM*	8.9%	i
CCOC(=O)C(C(=O)OCC)C(C[N+](=O)[O-])c1ccccc1 (centres undefined)	i	11.4%	-4.0%	i
CNc1oc(-c2ccc(Cl)cc2)nc1P(=O)(c1ccccc1)c1ccccc1	?	17.8µM*	20.5%	i
O=C(c1ccccc1)N(C(=O)c1ccccc1)c1ccccc1	i	4.47µM*	-10.0%	i
Cc1ccc(NC(=O)C2(NC(=O)c3cccc(N4C(=O)CSC4c4ccccc4)c3)CCCCC2)cc1 (centres undefined)	28.2µM*	-5.9%	0.6%	i
O=C(OCn1ncc(Br)c(Br)c1=O)c1ccc(F)cc1	i	?	-70.8%	i
Cc1ccc2c(c1)C(=O)CC(c1ccc3c(c1)OCCO3)O2 (centres undefined)	i	11.2µM*	-14.1%	i
COc1cccc(CNC(=O)c2cccc(NC(=O)c3nsc4ccccc34)c2)c1	i	35.5µM*	/	i
Cc1ccc(C(=O)O)cc1-n1c(C)ccc1-c1ccccc1	i	4.0%	/	i
O=C(CCC(=O)OCc1ccc(C(=O)Oc2ccc(Cl)cc2)cc1)Nc1ccccc1	i	-3.0%	-4.1%	i
O=C1[C@@H]2CSC(c3ccc(C(F)(F)F)cc3)N2C(=O)N1c1ccccc1 (some centres undefined)	i	12.6µM*	/	i
CC1Oc2ccccc2N(CC(=O)NC2CCCCC2)C1=O (centres undefined)	i	-13.7%	-0.8%	i
C/C(=N\Nc1ccc([N+](=O)[O-])cc1)c1cccc(N)c1	i	14.1µM*	3.9%	i
COc1ccc(N/N=C(/C(C)=O)N2CCCc3ccccc32)cc1	i	20µM*	-2.9%	i
CC[C@]12C(=O)N(C)C[C@H]([C@@H]3C(=O)N(C)C(=O)[C@@H]31)N2C(=O)c1ccccc1	i	?	-12.7%	i
Clc1ccc(-n2nnnc2-c2cnc3ccccc3c2-c2ccccc2)cc1	i	?	?	i
CCOc1ccc2c(c1)sc1nc(=O)n(-c3ccc(Cl)c(Cl)c3)c(=O)n12	i	1.9%	/	i
COc1ccc(C(=O)CC2(O)C(=O)N(Cc3ccccc3)c3ccc(Br)cc32)cc1 (centres undefined)	i	14.9%	/	i
COc1ccc(NC(=O)c2ccc(NC(=O)CCS(=O)(=O)c3cccs3)cc2)cc1Cl	i	1.2%	/	i
COc1cc(C(=O)NCC(=O)OCC(=O)c2cccc3ccccc23)cc(OC)c1OC	12.6µM*	8.5%	-0.3%	i
O=C(Nc1nnc(-c2ccc(F)cc2)o1)c1cccc([N+](=O)[O-])c1	i	11.2µM*	?	?
Fc1ccc(N/N=C/C=C/c2ccccc2)c(F)c1	/	16.5%	-11.8%	i
COCc1cc(=O)[nH]c(SCCS(=O)(=O)c2ccc(Cl)cc2Cl)n1	i	6.31µM*	-15.3%	i
CC1CN(C(=O)CCC(=O)Nc2cc(F)ccc2F)c2ccccc2S1 (centres undefined)	i	11.2µM*	/	i
CCCCCN(C(=O)CCC(=O)OCC(=O)c1ccc(F)c(F)c1)c1c(N)n(CCCC)c(=O)[nH]c1=O	28.2µM*	11.2%	0.7%	i

Screening results (PubChem)
